This test deals with Phorbol Ester. The experiment in a line: CYP450 and receptor off-target profile – biochemical, Ricerca HitProfilingScreen, selectivity assay for S1P4 agonist project, late-stage follow-up (AID 504400). The conditions noted are these: Ricerca radioligand binding/enzyme panel plus CYP450, at 10 µM, stronger effect = higher value.

Unmarked numbers belong to inactive results. No rule for the calls is given here.

Usually inhibition stands for the relative decrease from the control value, in per cent. Take `Clc1ccc(OCCOc2ccc(Br)nc2Br)c(Cl)c1`: the inhibition was 4%.

Source of the values: PubChem BioAssay AID504400 (The Scripps Research Institute Molecular Screening Center, 2011).
